# In PubChem BioAssay AID652039 (The Scripps Research Institute Molecular Screening Center, 2013):
# The whole screen tested about 370,000 compounds, of which about 3,300 (0.89%) were called active. Many of the other results were omitted from the sample, so actives are more common in it than they were. Unmarked numbers belong to inactive results.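 Rule for the calls: active = activation above the mean of all tested compounds plus 3 SD, computed per campaign excluding outliers beyond control limits (cut at about 13% in these data); inactive = the rest.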
# Target: Kallikrein-7 (Homo sapiens) (UniProt P49862)
# Sequence (P49862 whole entry, looked up): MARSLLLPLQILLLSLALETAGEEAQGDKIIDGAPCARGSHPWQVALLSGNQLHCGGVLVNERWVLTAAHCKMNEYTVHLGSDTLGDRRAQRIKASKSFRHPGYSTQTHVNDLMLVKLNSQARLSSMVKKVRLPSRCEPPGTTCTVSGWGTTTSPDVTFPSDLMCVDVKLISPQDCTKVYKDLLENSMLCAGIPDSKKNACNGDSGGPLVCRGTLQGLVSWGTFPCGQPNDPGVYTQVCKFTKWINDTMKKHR
# Experiment: proKLK7 zymogen activators, primary screen, biochemical, fluorescence intensity (AID 652039)
# Conditions: purified proKLK7, EDANS-DABCYL substrate fluorescence; at 7 µM; active compounds read high; 100% is mature enzyme control, 0% vehicle
row,Compound,activation
1,O=C(OC1CCOC1=O)c1ccc(-c2nc3ccccc3s2)s1 (centres undefined),25.6% (active)
2,COc1ccc(/C=C2\CC3(OC(C)=O)CCCN2C3)cc1 (centres undefined),0.04%
3,CC(C)CNc1cccc2c1S(=O)(=O)N(Cc1cn(Cc3ccc(Cl)cc3)nn1)Cc1ccccc1O2,-9.81%
4,Cc1ccc(S(=O)(=O)Nc2ccc(F)c(S(=O)(=O)N3CCOCC3)c2)cc1,-0.78%
5,COc1ccc(CCC(=O)Nc2ccc(Cl)c(S(=O)(=O)N3CCOCC3)c2)cc1OC,0.18%
6,COC(=O)[C@@]12CCCCC3=C1N(CCC3)C(=O)[C@H]2CC(=O)NCc1cccc2ccccc12,0.65%
7,COC(=O)[C@]12C[C@H](CC(=O)NCc3cccs3)C(=O)N(CCc3ccc(OC)c(OC)c3)C1=C[C@H](C(C)C)O[C@@H]2C1CC1,0.65%
8,CC(=O)OCCN1CCCC12CCC(c1ccccc1)CC2 (centres undefined),-0.5%
9,N#CCC[C@H]1CC[C@]2(CCCN(Cc3ccc(Cl)cc3)C2)O1,0.36%
10,C=CCOc1ccc(/C=C/C(=O)OCC(=O)NCC2CCCO2)cc1 (centres undefined),-1.06%
11,CN(C)Cc1c(O)ccc2occ(C(O)c3ccccc3)c12 (centres undefined),-0.59%
12,C#CCNC(=O)C[C@H]1C[C@@]2(C(=O)OC)C(=C[C@H](C(C)C)O[C@@H]2C2CC2)N(Cc2ccco2)C1=O,0.24%
13,C=CCOC/C=C/C#CCN(CC=C)Cc1ccc(OC)cc1OC,0.82%
14,COC(=O)C1CN(CC(C)C)CCS(=O)(=O)N1Cc1ccc(F)cc1 (centres undefined),0.05%
15,CN(C)C(=O)c1nc2ccc(Cl)cn2c1CN1CCN(c2ncccn2)CC1,-1.33%
16,COCCCn1c(C(=O)NC2CCCCC2)cc2c(=O)n3cccc(C)c3nc21,-0.55%
17,C=CCN1C(=O)[C@H](CC(=O)NCCCN2CCCC2=O)[C@@]2(C(=O)OCC)CCCC=C12,-0.44%
18,CCOC(=O)c1cc(-c2ccc(Cl)s2)nc2c1c(C)nn2C,-3.83%
19,CN1[C@H](Cc2ccccc2)COc2cccc(N3CCSCC3)c2S1(=O)=O,0.48%
20,COc1ccc(CSc2nnc(SCC(=O)Nc3ccccc3C(F)(F)F)s2)cc1,0.45%
21,Cc1ccc(Cn2c(C)c3cnn(CC(=O)NCCN4CCOCC4)c(=O)c3c2C)cc1,0%
22,CCCOc1ccc2c3c(c(=O)oc2c1OCCC)CCC3,-1.41%
23,CCOc1ccccc1C1C(C(=O)OC)=CN(C)C=C1C(=O)OC,46.1% (active)

row,Compound,activation
1,COc1ccc2c(C(C)c3ccc(N)cc3)cn(C)c2c1 (centres undefined),-0.2%
2,Cc1cccn2c(=O)c3cc(C#N)c(=NC(=O)c4cccnc4)n(CC4CCCO4)c3nc12 (centres undefined),17.3% (active)
3,O=C(NCc1cccs1)C1CCN(S(=O)(=O)c2ccccc2[N+](=O)[O-])CC1,0.23%
4,CCCCN(CC)CCNC(=O)CCNC(=O)Cn1ccc2ccccc2c1=O,-0.2%
5,CC1(C)CC(=O)c2cc(OCC(=O)NCC3CCCO3)ccc2O1 (centres undefined),54.2% (active)
6,CN(CCc1ccccc1)C(=O)Cn1nc(-c2ccccc2)ccc1=O,-0.3%
7,Cc1ccc(NC(=O)CN(C)C(=O)COC(=O)c2nccnc2N)cc1,8.05%
8,COc1ccc2c(c1)CCc1c(C(=O)N3CCCC3)noc1-2,0.01%
9,CC1CCN(c2ccc(C(=O)O)cc2NS(=O)(=O)c2ccc(Br)s2)CC1,0.65%
10,COc1cc(C(=O)OC2CCOC2=O)c([N+](=O)[O-])cc1OC (centres undefined),-0.39%
11,C=CCN(C(=O)[C@@H](CCCC)[C@@H](O)c1ccc(Cl)cc1)c1ccccc1,0.33%
12,Cc1ccccc1Cn1nc(C)c(NC(=O)C(F)(F)F)c1C,-0.19%
13,CN1CCCc2nc(-c3ccccc3)ccc21,7.88%
14,COc1cccc(NC(=O)CN(C)C(=O)c2ccccc2CCc2ccccc2)c1,0.07%
15,COC(=O)c1cc(C(=O)OC)cc(N2C(=O)CC(N3CCN(c4ccccc4)CC3)C2=O)c1 (centres undefined),-0.42%
16,C[C@@H]1C(c2ccc(F)cc2)=NN(c2ccc(Br)cc2)[C@H]1C(=O)N1CCOC1=O,37.1% (active)
17,CCOc1ccc(NC(=O)COc2ccc(S(=O)(=O)N3CCCC3)cc2)cc1,0.16%
18,Cc1cc(C(=O)NN=C/C=C/c2ccco2)n[nH]1,0.51%
19,CCOC(=O)[C@@]12CN(C(=O)OC(C)(C)C)CC=C1N(Cc1ccc(OC)cc1)C(=O)[C@H]2CC(=O)NCc1ccc(OC)c(OC)c1,0.61%
20,C[C@@H]1ON(C)[C@H]2C[C@H]3c4[nH]c5cccc(-c6ccc7c(c6)OCO7)c5c4CCN3C[C@@H]12,0.38%
21,COCCN(CCOC)c1nc(N)c2c(N)nc3c(c2c1C#N)CC(=O)N3Cc1ccc(Cl)cc1,50.3% (active)
22,Cc1nc(Nc2ccc(S(=O)(=O)N3CCCC3)cc2)c2nnn(Cc3ccccc3)c2n1,-0.11%
23,COc1ccc(N2CCN(CCNS(=O)(=O)c3ccc(Cl)s3)CC2)cc1,-0.36%

row,Compound,activation
1,CCC(=O)Nc1ccc2c(c1)C(=O)N(C)[C@H]1CC[C@H](CC(=O)NCCOC)O[C@@H]1CO2,-0.03%
2,CC1C(=O)C(C)C(c2ccc(O)cc2)NC1c1ccc(O)cc1 (centres undefined),0.15%
3,C=CCN1[C@H](CC(C)C)COc2cccc(N3CCCC3)c2S1(=O)=O,0.16%
4,Cc1ccc(-n2c(SCC(=O)Nc3ccc(S(=O)(=O)Nc4nccs4)cc3)nnc2-c2ccncc2)cc1,0.08%
5,CCOC(=O)NN1C(=O)c2ccccc2NC1c1cccc(O)c1 (centres undefined),26.7% (active)
6,COC(=O)[C@]12C[C@H](CC(=O)NCCCN3CCCC3=O)C(=O)N(CCc3ccc(OC)c(OC)c3)C1=C[C@H](COCc1ccccc1)O[C@@H]2C,-0.02%
7,CC(=O)c1ccc(NC(=O)CSc2nc3ccccc3c(=O)n2CCCN2CCOCC2)cc1,0.28%
8,COc1cccc(/C=C/C(=O)Nc2ccc3c(c2)OCCO3)c1,-0.23%
9,CC(CN1CCOCC1)OC(=O)c1ccc(C(C)(C)C)cc1 (centres undefined),0.72%
10,Cc1cc(C)c(C#N)c(SCC(=O)NN2CC(=O)N(c3ccccc3F)CC2=O)n1,68.7% (active)
11,CCc1cc(=O)oc2cc(C)cc(OCC(=O)N3CCC[C@@H]3C(=O)O)c12,2.84%
12,COc1cccc(-c2nc3n(n2)C(c2ccccc2Cl)C(C(N)=O)=C(C)N3)c1 (centres undefined),0.67%
13,CN(C)CCCn1c(N)c(C#N)c2nc(C#N)c(C#N)nc21,78.7% (active)
14,C/C(N)=C(/C#N)C(=O)COC(=O)c1cc(-c2cccc(Br)c2)nc2ccccc12,0.31%
15,CCOC(OCC)c1ccc(/C=C\c2nccc(N)n2)cc1,47.7% (active)
16,CCN(CC)C(=O)CC[C@@H]1CC[C@]2(CCCN(S(=O)(=O)C3CCCCC3)C2)O1,-0.08%
17,Cc1cc(C(=O)OCC(=O)NCc2ccco2)c(C)n1-c1ccccc1,0.45%
18,Cc1nc2ccccc2nc1CC(O)(c1ccccc1)c1ccccc1,-0.46%
19,COC(=O)[C@H](C(C)C)N(CCc1cn(Cc2ccccc2)nn1)S(=O)(=O)c1ccc(F)cc1Br,0.93%
20,COc1ccc(CCNC(=O)C(=O)Nc2ccc3nc4n(c(=O)c3c2)CCCCC4)cc1OC,0.82%
21,C=CS(=O)(=O)N(Cc1nnn(Cc2ccccc2)c1Br)[C@H](C(=O)OC)C(C)C,-0.36%
22,CCCNC(=O)Nc1ccc2c(c1)C(=O)N(C)[C@H]1CC[C@H](CC(=O)NCC3CCCCC3)O[C@@H]1CO2,0.14%
23,C#CCCN([C@H](C(=O)OC)C(C)C)S(=O)(=O)c1ccc(F)cc1Br,-0.16%

row,Compound,activation
1,CCOC(=O)c1[nH]c2ccc(OC)cc2c1NC(=O)CCN1CCN(Cc2ccccc2)CC1,13.4% (active)
2,COC(=O)[C@]12C[C@H](CC(=O)NCc3ccccc3)C(=O)N(CCC3=CCCCC3)C1=C[C@H](C(C)C)O[C@@H]2C1CC1,0.56%
3,COC(=O)c1ccc(C(=O)OC)c(NC(=S)N2CCCCC2)c1,-1.87%
4,CCN(C(=O)[C@@H](C1CC1)[C@@H](O)c1ccc2ccccc2c1)c1ccccc1,0.13%
5,Cc1cc(C)c2nc3nc(C)cc(C)c3c(N)c2c1,52.6% (active)
6,CC(C)(C)Nc1c(-c2cccs2)nc2ccccn12,27% (active)
7,Cc1cccn2c(=O)c3cc(C(=O)NCCN4CCOCC4)c(=N)n(Cc4cccnc4)c3nc12,32.9% (active)
8,CN(C(N)=NC(=O)/C=C/c1ccccc1)C(C#Cc1ccccc1)Cc1ccccc1 (centres undefined),-0.15%
9,COc1ccc(S(=O)(=O)N2CCN(C(=O)N(C)C)C2C)cc1 (centres undefined),0.63%
10,COC(=O)Cc1nc2c(N)nc(N)nc2[nH]c1=O,29.9% (active)
11,O=C(c1ccccc1)c1ccc(-c2ccccc2C(=O)NC2CCCCN(Cc3ccc(Cl)cc3)C2=O)cc1 (centres undefined),-0.04%
12,CCOCCCNC(=O)c1cc2c(=O)n3ccccc3nc2s1,40.6% (active)
13,Cc1cc(S(=O)(=O)c2cc3ccc(O)c(C)c3oc2=O)ccc1F,22.6% (active)
14,CCOC(=O)[C@]12CCCC=C1N(CCCOC)C(=O)[C@@H]2CC(=O)N1CCOCC1,0.35%
15,Nc1c(-c2ccc(F)cc2)cnc2ncnn12,0.09%
16,C/C(=C\c1ccccc1)C1NC(=O)c2c(sc3c2CCCC3)N1 (centres undefined),12.6% (active)
17,CCCCOCCCNC(=O)C[C@H]1C[C@@]2(C(=O)OC)C(=C[C@H](C(C)(C)C)O[C@@H]2C)N(CCc2ccc(OC)c(OC)c2)C1=O,-0.83%
18,Cc1ccc(C2Nc3ccccc3C(=O)N2CCN2CCNC2=O)cc1 (centres undefined),39.3% (active)
19,CC(C)(C)c1ccc(CSc2nnc(-c3cccs3)o2)cc1,-0.23%
20,COC(=O)c1cccc(Cn2ccc3ccc(-c4ccc5ccn(C(=O)C6CCCCC6)c5c4)cc32)c1,-4.23%
